# From ChEMBL document CHEMBL1157539, “Thousands of chemical starting points for antimalarial lead identification” (Nature, 2010)
# “And” between values parts separate entries of the source, which are not always exact repeats. Identical values can stand only once.
# Tested on: HepG2
# Assay: GSK_TCMDC: Percent inhibition of human HepG2 cell line. Test compounds present at 10uM.
# Assay type: functional
row,Structure (SMILES),Inhibition
1,CC[C@H]1CN2CC[C@@H]1C[C@H]2[C@H](O)c1cc(-c2ccccc2)nc2ccc(O)cc12.Cl,14%
2,COC(=O)c1ccc(CC(C)NCC(O)c2cccc(Br)c2)cc1 (centres undefined),0%
3,CC[C@H]1CN2CCc3cc(OC)c(OC)cc3[C@@H]2C[C@@H]1C[C@H]1NCCc2c1cc(OC)c(O)c2Cl,51%
4,CC[C@H]1CN2CC[C@H]1C[C@H]2[C@H](O)c1cc(-c2ccc(OC(F)(F)F)cc2)nc2ccc(OC)cc12.Cl,24%
5,CC[C@H]1CN2CC[C@@H]1C[C@H]2[C@H](O)c1cc(N2CCC(O)(c3ccccc3)CC2)nc2ccc(OC)cc12,14%
6,CCN1CCC2(c3cccc(OC)c3)Cc3nc4ccccc4c(-c4ccccc4)c3CC2C1 (centres undefined),0%
7,CC(=O)C1(c2ccccc2)CCN(CCC2(c3ccc(Cl)c(Cl)c3)CN(C(=O)C3CCCC3)CCO2)CC1 (centres undefined),11%
8,CC(C)CN1CCC(N(C)c2cc(NC(=O)c3cccc(F)c3)ccn2)CC1.O=C(O)C(F)(F)F,8%
9,O=C(NC1CCC(CN2CCC(c3c[nH]c4ccccc34)CC2)CC1)c1cc(-c2ccccc2Cl)oc1C(F)(F)F (centres undefined),24%
10,COC(=O)/C=C/c1ccc(CC(C)NCC(O)c2cccc(C(F)(F)F)c2)cc1.Cl (centres undefined),41%
11,CC1(C)CCCN(C(=O)Cc2ccc3c(c2)CCCC3)C1CN1CC=CC1.Cl (centres undefined),0%
12,CC(=O)C1(c2ccccc2)CCN(CCC2(c3ccc(Cl)c(Cl)c3)CN(C(=O)c3cccc(Cl)c3)CCO2)CC1 (centres undefined),37%
13,CN(c1cc(NC(=O)c2ccc(F)cc2)ccn1)C1CCN(Cc2cccc(C#N)c2)CC1.O=C(O)C(F)(F)F,73%
14,COc1ccc(C(=O)C2CC2CN2CC=C(c3c[nH]c4ccccc34)CC2)cc1 (centres undefined),12%
15,COc1ccc(OC)c(C(O)CNC(C)C)c1.Cl (centres undefined),3%
16,N#Cc1ccc(N(CC(=O)NCCc2ccccc2)CC2CC2)c2ccccc12.O=C(O)C(F)(F)F,0%
17,O=C(/C=C/c1ccc(Cl)c(Cl)c1)NC1CCC(CN2CCC(c3c[nH]c4cc(O)ccc34)CC2)CC1 (centres undefined),18%

row,Structure (SMILES),Inhibition
1,Cc1[nH]c2ccc(NS(C)(=O)=O)cc2c1C1CCN(CC2CCN(C(=O)/C=C/c3ccc(Cl)c(Cl)c3)CC2)CC1,15%
2,CCCCNC(c1ccc(Cl)cc1)C(O)c1ccc(Cl)cc1.Cl (centres undefined),13%
3,O=C(/C=C/c1ccc(Cl)c(Cl)c1)NC1CCC(N2CCC(c3c[nH]c4ccccc34)CC2)CC1 (centres undefined),41%
4,COC(=O)c1ccc(CC(C)NCC(O)c2cccc(C(F)(F)F)c2)cc1F.Cl (centres undefined),1%
5,COc1ccc2[nH]cc(C3=CCN(Cc4ccccc4)CC3)c2c1,51%
6,CCCCCCCn1c(=O)c(C(=O)Nc2c(C)cccc2C)c(O)c2ccccc21,6%
7,Cl.N#Cc1c(F)cc(N2CCC(NCC[C@H](N)Cc3ccc(F)c(F)c3)CC2)cc1F,70%
8,CC[C@H]1CN2CC[C@@H]1C[C@H]2[C@H](O)c1cc(N2CCCC(C)(C)C2)nc2ccc(OC)cc12,25%
9,CN(C)c1cccc(NC(=O)NC2N=C(c3ccccc3)c3ccccc3N(CC(=O)N(C)c3ccccc3)C2=O)c1 (centres undefined),1%
10,O=C(/C=C/c1ccc(Cl)c(Cl)c1)N1CCC(CN2CCC(c3c(-c4ccccc4)[nH]c4ccccc34)CC2)CC1,43%
11,O=C(/C=C/c1cc(F)c(F)cc1F)N1CCC(CN2CCC(c3c[nH]c4ccccc34)CC2)CC1,26%
12,O=C(C=Cc1ccccc1Br)NC1CCC(CN2CCC(c3c[nH]c4ccccc34)CC2)CC1 (centres undefined),36% and 43%
13,Cl.O=C(/C=C/c1ccc(Cl)c(Cl)c1)NC1C2CCC1CC(CN1CCC(c3c[nH]c4ccccc34)CC1)C2 (centres undefined),31%
14,CN(c1cc(NC(=O)c2cccs2)ccn1)C1CCN(Cc2ccccc2)CC1.O=C(O)C(F)(F)F,0%
15,NC(=O)c1ccc2[nH]cc(C3CCN(CC4CCC(NC(=O)/C=C/c5ccc(Cl)c(Cl)c5)CC4)CC3)c2c1 (centres undefined),0% and 11%
16,O=C(O)c1ccc2nc(-c3ccc(-c4ccccc4)cc3)n(C3CCN(Cc4ccc(-c5ncc[nH]5)cc4)CC3)c2c1,3%
17,O=C(/C=C/c1cccc2ccccc12)NC1CCC(CN2CCC(c3c[nH]c4ccccc34)CC2)CC1 (centres undefined),45% and 53%
